Consider 40 compounds from PubChem BioAssay (NCATS).

Inconclusive results are not listed. Values without a mark were called inactive. Calls of active or inactive are those of the source. Calls come from the whole dose curve.
% is set by controls: 0 for no effect and ±100 for the full control effect; potency is the fitted concentration of half-maximal effect.

Nucleoprotein (Lymphocytic choriomeningitis virus (strain Armstrong)), sequence (P09992 whole entry, looked up): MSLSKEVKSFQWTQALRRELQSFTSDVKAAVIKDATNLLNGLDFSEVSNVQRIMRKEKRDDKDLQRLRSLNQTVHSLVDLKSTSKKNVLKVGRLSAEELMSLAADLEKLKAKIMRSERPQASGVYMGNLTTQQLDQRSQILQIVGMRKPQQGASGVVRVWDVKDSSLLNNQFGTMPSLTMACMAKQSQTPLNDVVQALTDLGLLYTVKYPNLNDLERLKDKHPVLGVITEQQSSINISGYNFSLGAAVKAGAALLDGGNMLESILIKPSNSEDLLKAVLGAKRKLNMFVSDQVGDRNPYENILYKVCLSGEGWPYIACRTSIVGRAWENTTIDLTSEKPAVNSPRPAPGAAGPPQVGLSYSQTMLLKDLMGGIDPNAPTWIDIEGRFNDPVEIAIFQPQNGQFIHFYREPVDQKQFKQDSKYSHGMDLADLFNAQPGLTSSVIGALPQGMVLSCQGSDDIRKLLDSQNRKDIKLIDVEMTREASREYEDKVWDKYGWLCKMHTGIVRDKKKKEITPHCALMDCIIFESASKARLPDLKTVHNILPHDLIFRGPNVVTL

The assay addresses Nucleoprotein (Lymphocytic choriomeningitis virus (strain Armstrong)) (UniProt P09992). Briefly: qHTS for Inhibitors of the Functional Ribonucleoprotein Complex (vRNP) of Lymphocytic Choriomeningitis Arenaviruses (LCMV): LCMV Primary Screen - GLuc reporter signal (AID 1347086). Note: nearly all actives have a fitted effect of over 70% in size. To be noted: LCMV minigenome vRNP cell assay, Gaussia luciferase reporter; series mostly up to 57.5 µM; activity change, negative = inhibition: at the top concentration. (In general: Quantitative high-throughput screening tests each substance at several concentrations.)
For `NC[C@@H]1O[C@@H](O[C@H]2[C@@H](O)[C@H](O[C@@H]3[C@@H](O)[C@@H](N)C[C@H](N)[C@H]3O[C@H]3O[C@H](CN)[C@@H](O)[C@@H](O)[C@H]3N)O[C@H]2CO)[C@H](N)[C@@H](O)[C@@H]1O`, the “activity change, negative = inhibition” value is -10.8%.
The same measure, in the same setting: then `O=C(O)c1cc(N(Cc2ccccc2O)Cc2ccccc2O)ccc1O`, with -8.55%; and `COc1ccc([C@H]2Cc3cccc(O)c3C(=O)O2)cc1O`, with 9.98%; and `COc1cc(/C=C2/C(=O)Nc3ccccc32)cc(OC)c1O`, with 14.3%.
Same read-out and setting: as for `C/C=C(/C)C(=O)O[C@@H]1c2c(ccc3ccc(=O)oc23)O[C@@H]1C(C)(C)OC(C)=O`, the figure is 10.8%.
On the same count and under the same terms, as for `COc1cc(C)c(C(=O)Oc2cc(C)c(C(=O)O)c(O)c2C)c(O)c1C`, the figure is -2.22%; as for `CCN1C[C@]2(CO)CC[C@H](OC)[C@@]34C5C[C@H]6[C@H](OC)C5[C@](O)(C[C@H]6OC)[C@@](O)(C(OC)C23)[C@@H]14` (stereo not given in full), 1.18%.
For `CC1CCC(C(C)(C)S)C(=O)C1` (stereo not given), the “activity change, negative = inhibition” value is 27% [at 115 µM].
Turning to `CC1C(c2ccccc2)OC(=O)N1C` (stereo not given), the “activity change, negative = inhibition” value is 23.5%.
Same read-out and setting: then `COc1ccc(COC(C)=O)cc1`, with 21.3% [at 115 µM].
On the same count and under the same terms, as for `Nc1nc(N)c2[nH]cnc2n1`, the figure is 5.75%.
On the same count and under the same terms, then `C[C@@H](O)CCC[C@H](O)/C=C/[C@H]1[C@H](O)CC(=O)[C@@H]1C/C=C\CCCC(=O)O`, with -73.7% [at 5.82 µM]; and `COc1cc2c(cc1O)[C@@H]1Cc3cc(OC)c(OC)cc3C(C2)N1C`, with -1.52%.
Consider `COc1ccc2ccc(=O)oc2c1CC(=O)C(C)C`, for which the “activity change, negative = inhibition” value is 8.94%.
Same read-out and setting: as for `CCC/C=C/CO`, the figure is 32.5% [at 115 µM].
The same measure, in the same setting: then `O=C(O)CCC/C=C\C/C=C\C=C\[C@@H](O)C/C=C\CCCCCO`, with 12.9% [at 0.757 µM].
Same read-out and setting: as for `COc1c2c(nc3occc13)C(CC=C(C)C)(OC)C(=O)C=C2` (stereo not given), the figure is -96%; as for `CC(O)C(C)O` (stereo not given), 38.2% [at 115 µM]; as for `C[C@]12CCC3C(CC[C@H]4C[C@H](O)CC[C@]34C)C1C[C@H](O)[C@@H]2O` (stereo not given in full), -3.04%.
On to `C=Cc1cc(OC)c2c(c1)c(=O)oc1c2cc(OC)c2c(O)ccc(C3OC(C)C(O)C(C)(O)C3O)c21` (stereo not given), for which the “activity change, negative = inhibition” value is 3.08%.
On the same count and under the same terms, as for `Nc1nc(=O)n([C@H]2CSC(CO)O2)cc1F` (stereo not given in full), the figure is 10.2%; as for `C[C@H]1O[C@H](O[C@H]2[C@H](O)[C@@H](O)[C@@H](O[C@H]3[C@H](O)[C@@H](O)C(O)O[C@H]3CO)O[C@H]2CO)[C@H](O)[C@@H](O)[C@H]1N[C@H]1C=C(CO)[C@@H](O)[C@H](O)[C@@H]1O` (stereo not given in full), 14.4%; as for `C=C1C(O)C[C@H]2C(=C)CCC3[C@H](OC(=O)[C@]3(O)CO)[C@@H]12` (stereo not given in full), 8.57%.
Same read-out and setting: then `NC1=NCCCC1`, with -0.474%; and `CC(=O)c1ccc(-c2cccs2)s1`, with 21.3%.
As for `Cc1[nH]c(C=C2C(=O)Nc3ccccc32)c(C)c1CCC(=O)O`, the Potency was 34.3 µM (active).
Consider `COc1c2c(cc3oc(CO[C@@H]4O[C@H](CO)[C@@H](O)[C@H](O)[C@H]4O)cc(=O)c13)O[C@H](C(C)(C)O)C2`, for which the “activity change, negative = inhibition” value is 8.27%.
Same read-out and setting: as for `CCCCC[C@H](O)/C=C/[C@H]1OC(O)C[C@H](O)[C@@H]1C/C=C\CC(=O)O` (stereo not given in full), the figure is 5.45% [at 0.757 µM]; as for `COC1=CC(=O)CC(C)C12Oc1cc(OC)cc(OC)c1C2=O` (stereo not given), 15.7%; as for `C=CC(C)(CCC=C(C)C)OC(=O)C(C)C` (stereo not given), 9.18% [at 115 µM].
As to `COc1c(C(O)CC(C)C)ccc2c1C(=O)OCc1cc(C)cc(O)c1O2` (stereo not given), the “activity change, negative = inhibition” value was 5.34%.
On the same count and under the same terms, then `C[C@@H]1CCCCCCCCCCC1=O`, with -14.3%.
Same read-out and setting: as for `CCCCC/C=C\C/C=C\C/C=C\CCCCCCC(=O)O[C@H](COCCCCCCCCCCCCCCCC)COP(=O)([O-])OCC[N+](C)(C)C`, the figure is 9.5% [at 5.82 µM]; as for `CCNC(=O)[C@H]1O[C@@H](n2cnc3c(N)nc(NCCc4ccc(CCC(=O)O)cc4)nc32)[C@H](O)[C@@H]1O`, 22.1%; as for `COc1cc2c(c(OC)c1OC)-c1c(cc3c(c1O)OCO3)C[C@@H](C)[C@@H](C)C2`, 16.9%.
As to `COc1cc(=O)n(C)c2c(O)cccc12`, the “activity change, negative = inhibition” value was 7.43%.
Same read-out and setting: as for `CC1(C)CCC[C@]2(C)[C@H]3CC(=O)O[C@]3(C)CC[C@@H]12`, the figure is -3.83%; as for `CC(C)=CCc1c(-c2ccc(O)cc2O)oc2cc3c(c(O)c2c1=O)C=CC(C)(C)O3`, -2.02%.
Same read-out and setting: as for `O=C1NC(=O)/C(=C/c2ccc3c(c2)OC(F)(F)O3)S1`, the figure is -18.3%; as for `COc1ccc(CCNC(=O)/C=C\c2ccccc2)cc1OC`, 11.1%.
